# Data: PubChem BioAssay (NCI)
# The panel holds about 83,000 compounds, 20% with a hit somewhere; the sample as a whole holds those more often.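 Values shown are percent growth following 48 h exposure of cells in 96-well plates to a single concentration of compound; below 10 was considered active.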 Unmarked numbers belong to inactive results. Activity calls are given as the source filed them.
# Tests used:
# Assay in all cases: NCI-60 one-dose screen, 48 h (100 = growth as untreated, 0 = no growth, -100 = all killed)
# Conditions in all cases: 10 µM unless noted
# HCT-15 colon = system: HCT-15 colon
# HT29 colon = system: HT29 colon
# SNB-75 CNS = system: SNB-75 CNS
# PC-3 prostate = system: PC-3 prostate
# SK-MEL-5 melanoma = system: SK-MEL-5 melanoma
# UACC-62 melanoma = system: UACC-62 melanoma
# LOX IMVI melanoma = system: LOX IMVI melanoma
# SK-MEL-28 melanoma = system: SK-MEL-28 melanoma
# SK-MEL-2 melanoma = system: SK-MEL-2 melanoma
# EKVX NSCLC = system: EKVX NSCLC
# SN12C renal = system: SN12C renal
# UO-31 renal = system: UO-31 renal
# TK-10 renal = system: TK-10 renal
# ACHN renal = system: ACHN renal
# CAKI-1 renal = system: CAKI-1 renal
# A498 renal = system: A498 renal
# CCRF-CEM leukemia = system: CCRF-CEM leukemia
# MOLT-4 leukemia = system: MOLT-4 leukemia
# U251 CNS = system: U251 CNS
# SNB-19 CNS = system: SNB-19 CNS
Structure (SMILES),growth (HCT-15 colon),growth (HT29 colon),growth (SNB-75 CNS),growth (PC-3 prostate),growth (SK-MEL-5 melanoma),growth (UACC-62 melanoma),growth (LOX IMVI melanoma),growth (SK-MEL-28 melanoma),growth (SK-MEL-2 melanoma),growth (EKVX NSCLC),growth (SN12C renal),growth (UO-31 renal),growth (TK-10 renal),growth (ACHN renal),growth (CAKI-1 renal),growth (A498 renal),growth (CCRF-CEM leukemia),growth (MOLT-4 leukemia),growth (U251 CNS),growth (SNB-19 CNS)
CCN(CC)CCOc1ccc(NC(=O)C(C(C)C)N2C(=O)/C(=C/c3ccc(Br)cc3)SC2=S)cc1 (centres undefined),-40.9% (active),-5.87% (active),66%,64.5%,89.2%,95.3%,62.9%,89%,101%,90%,73.3%,74.5%,95.6%,62.1%,81%,99.5%,-16.7% (active),3.96% (active),,
C=C1C(=O)O[C@H]2[C@H]1CC/C(CNC(=O)/C=C/c1ccccc1)=C\CC[C@@]1(C)O[C@@H]21,-72.7% (active),-22.8% (active),86.8%,9.48% (active),40.6%,-81.6% (active),-88% (active),-38.1% (active),40.8%,-16.2% (active),-32.1% (active),-85.2% (active),-47.1% (active),-34.5% (active),-88.1% (active),,1.78% (active),-26.4% (active),46.1%,
CCOc1cccc(-c2nc(N)nc(Nc3ccccc3SSc3ccccc3Nc3nc(N)nc(-c4cccc(OCC)c4)n3)n2)c1,18.5%,110%,90.5%,29.5%,88%,66.2%,4.82% (active),93.6%,98.1%,60.5%,32.9%,-25.5% (active),102%,59.5%,8.02% (active),,46.5%,56.7%,8.24% (active),
COc1ccc(/C=C/c2nc(Nc3ccc(Cl)cc3)c3ccccc3n2)cc1,34.8%,,61.7%,54.5%,69.7%,14.3%,18.4%,90.2%,89.2%,81.8%,38.5%,34.3%,70.8%,49.4%,56.5%,16.6%,8.06% (active),32.1%,45.7%,64.4%
C[C@H]1[C@H](C)CC[C@]2(C(=O)NCC#CCN3CCN(C)CC3)CC[C@]3(C)C(=CC[C@@H]4[C@@]5(C)Cc6c([nH]c7ccccc67)C(C)(C)[C@@H]5CC[C@]43C)[C@H]12,47%,,90.1%,69.8%,88.5%,101%,70.9%,82.3%,105%,86.5%,81.2%,67.6%,88.8%,96.3%,91.9%,,66.7%,44.6%,64.3%,83.2%
ClC1=C(Br)C(Br)(Br)C(=C(Br)Br)C1(Br)Br,79.2%,,96.6%,82.8%,92.6%,81.2%,77.9%,102%,110%,111%,95.5%,71.7%,80.4%,78.6%,61.3%,,25.1%,74.5%,94.5%,93.9%
O=C1c2ccccc2CCC12OC2c1cn(-c2ccccc2)nc1-c1ccc(Cl)cc1 (centres undefined),41.4%,,90.9%,83.6%,83.1%,63.8%,81.6%,100%,112%,96.7%,101%,88.6%,113%,98.8%,74.3%,91.9%,86.3%,,64.8%,91.9%
Cc1ccc(C(=O)/C(=C/c2ccc([N+](=O)[O-])cc2)SCc2ccc(Cl)cc2)cc1,8.64% (active),,84.8%,63.3%,91%,65.9%,0.133% (active),90.9%,91.5%,89%,70.3%,48.2%,90.8%,91.1%,74.8%,81%,8.74% (active),19.8%,-56.3% (active),34.1%
CCN(CC)CCCC(C)Nc1cc(O)cc2cccnc12 (centres undefined),102%,,74.9%,86.8%,116%,94.4%,88.7%,122%,135%,106%,85.7%,83.4%,122%,102%,109%,,108%,112%,88.2%,93.8%
O=C(NNc1nc2c(F)cccc2n2cccc12)c1cnccn1,,24.3%,74.3%,36.2%,5.96% (active),16.5%,-32.6% (active),8.95% (active),48.7%,18.5%,34.3%,8.05% (active),48.9%,4.68% (active),17.6%,54.3%,10.8%,,18.7%,23.9%
CCCCOc1ccc(/C=N/Nc2cc(C)nc3ccc(Br)cc23)cc1,-66% (active),,107%,53.3%,84.3%,87.3%,-96.9% (active),59.5%,106%,69.9%,-78.4% (active),-71.1% (active),76.2%,19.9%,71.3%,,2.46% (active),-26% (active),-53.5% (active),50.7%
Cc1nnc2c(Cc3ccccc3)nc3ccccc3n12,106%,,78.1%,104%,97.6%,100%,92.4%,103%,110%,90.9%,99.6%,90.8%,101%,100%,88.3%,90.6%,91.1%,91.2%,101%,103%
COc1ccc(-c2nc([C@@H](C)Sc3nc(N)cc(N)n3)c(C)s2)cc1OCCN1CCOCC1,103%,,91.9%,79.8%,82.2%,84.3%,95.8%,113%,104%,105%,99.8%,73.7%,104%,92.3%,90.6%,35.6%,83.7%,85.1%,,
O=C(Nc1ccccc1)Nc1ccc2cc3ccc(NC(=O)Nc4ccccc4)cc3nc2c1,93.9%,,-0.331% (active),51.5%,83%,18.7%,-52.8% (active),-13.4% (active),55.5%,86.6%,-26.5% (active),89.9%,114%,92%,80.3%,,0.957% (active),-27.6% (active),-39.3% (active),-27.5% (active)
Cc1ccc(-c2[nH][nH]c(=O)c2-c2nc3ccccc3s2)cc1,99.1%,,79.4%,96.9%,102%,95.9%,95.7%,111%,108%,97.4%,98.7%,78.7%,107%,97.3%,88.7%,,93.3%,100%,,97.9%
COc1cc(/C=C2\COc3ccc(-c4ccccc4)cc3C2=O)cc(OC)c1,61.3%,,51.8%,57.9%,86.3%,,71.9%,97.7%,83.9%,102%,80.5%,77.1%,103%,88.7%,71.6%,95.5%,20.3%,30.7%,75.8%,98.9%
